According to PubChem BioAssay AID1159580 (chemical genetic matrix, 2015):
Several values for one entry are separate records, joined by “and”; a condition that tells them apart may be missing. Equal values may be shown once. The campaign covered roughly 5,500 compounds. About 2,000 (36%) were called active. About 18% were inconclusive and are not listed. No stated cut-off is given here; in the data, active means normalized growth mostly below about 0.91 (no sharp cut-off); inconclusive means no clear call, values can overlap the other calls; inactive means mostly above about 0.92. This is one part of the list. Where a SMILES comes first, the peptide text is derived from it. Bridges are numbered along the chain shown (N, C = ends). [ ]: non-standard residue; d: D form. The star is where a group is joined. ξ: configuration not given here. ξDab(CH2SO3H) = NC(CCNCS(=O)(=O)O)C(=O)O; Heptanoyl(6-Me) = CC(C)CCCCC(=O)*; Dab = NCC[CH](N)C(=O)O

Assay: chemical genetic growth profiling, strain panel (AID 1159580);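 further: tested at 20 µM; growth read once vehicle control cultures reached saturation at 30 °C; 1 = growth at the plate median or of vehicle wells; lower values mean less growth of the strain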
Conditions: S. cerevisiae deletion strains, growth OD

Measured: normalized growth

CCC(C)C1NC(=O)C(CCNCS(=O)(=O)O)NC(=O)C(NC(=O)C(CCNCS(=O)(=O)O)NC(=O)C(NC(=O)C(CCNCS(=O)(=O)O)NC(=O)CCCCC(C)C)C(C)O)CCNC(=O)C(C(C)O)NC(=O)C(CCNCS(=O)(=O)O)NC(=O)C(CCNCS(=O)(=O)O)NC(=O)C(C(C)CC)NC1=O (stereo unspecified) ({Heptanoyl(6-Me)}-[ξDab(CH2SO3H)]T[ξDab(CH2SO3H)][Dab][ξDab(CH2SO3H)]II[ξDab(CH2SO3H)][ξDab(CH2SO3H)]T; lactam 4-C; configuration not given here)
inactive: locus YAL013W, strain DEP1, active compounds read low 1 | locus YAL021C, strain ccr4, active compounds read low 0.93 | locus YAL026C, strain drs2, active compounds read low 0.989 | locus YAL030W, strain snc1, active compounds read low 0.99 | locus YBL061C, strain skt5, active compounds read low 0.981 | locus YBR009C, strain hhf1, active compounds read low 0.971 | locus YBR021W, strain FUR4, active compounds read low 1.02 | locus YBR023C, strain chs3, active compounds read low 0.985 | locus YBR171W, strain sec66, active compounds read low 0.995 | locus YBR229C, strain ROT2, active compounds read low 0.987 | locus YBR231C, strain swc5, active compounds read low 1 | locus YBR279W, strain paf1, active compounds read low 1 | locus YCL011C, strain gbp2, active compounds read low 0.996 | locus YCL016C, strain dcc1, active compounds read low 0.994 | locus YCL029C, strain bik1, active compounds read low 0.955 | locus YCL061C, strain MRC1, active compounds read low 0.996 | locus YCL069W, strain vba3, active compounds read low 0.978 | locus YCR088W, strain abp1, active compounds read low 0.976 | locus YDL005C, strain med2, active compounds read low 1.01 | locus YDL035C, strain GPR1, active compounds read low 0.989 | locus YDL040C, strain nat1, active compounds read low 0.972 | locus YDL074C, strain BRE1, active compounds read low 1 | locus YDL101C, strain DUN1, active compounds read low 0.992 | locus YDL134C, strain PPH21, active compounds read low 0.993 | locus YDL185W, strain tfp1, active compounds read low 0.935 | locus YDL192W, strain arf1, active compounds read low 0.965 | locus YDR001C, strain nth1, active compounds read low 0.992 | locus YDR069C, strain doa4, active compounds read low 0.961 | locus YDR101C, strain arx1, active compounds read low 0.983 | locus YDR137W, strain rgp1, active compounds read low 1.03 | locus YDR150W, strain NUM1, active compounds read low 0.97 | locus YDR159W, strain sac3, active compounds read low 0.95 | locus YDR162C, strain NBP2, active compounds read low 0.98 | locus YDR195W, strain ref2 0.946 | locus YDR297W, strain sur2, active compounds read low 0.998 | locus YDR318W, strain mcm21, active compounds read low 0.956 | locus YDR334W, strain swr1, active compounds read low 0.959 | locus YDR335W, strain msn5, active compounds read low 0.984 | locus YDR388W, active compounds read low 0.972 | locus YDR392W, strain spt3, active compounds read low 1.02 | locus YDR502C, strain sam2, active compounds read low 0.976 | locus YEL003W, strain gim4, active compounds read low 0.996 | locus YEL037C, strain rad23, active compounds read low 0.969 | locus YEL061C, strain CIN8 (second series), active compounds read low 0.978 | locus YEL061C, strain CIN8, active compounds read low 0.982 | locus YER015W, strain faa2, active compounds read low 0.996 | locus YER016W, strain bim1, active compounds read low 0.997 | locus YER110C, active compounds read low 0.98 | locus YER111C, strain swi4, active compounds read low 1 | locus YER155C, strain BEM2 (second series), active compounds read low 1.01 | locus YER155C, strain BEM2, active compounds read low 0.984 | locus YER167W, strain BCK2, active compounds read low 0.964 | locus YFR010W, strain ubp6, active compounds read low 0.979 | locus YGL078C, strain dbp3, active compounds read low 0.968 | locus YGL086W, strain mad1, active compounds read low 0.972 | locus YGL167C, strain pmr1, active compounds read low 0.967 | locus YGL173C, strain kem1, active compounds read low 0.984 | locus YGL227W, strain vid30, active compounds read low 0.988 | locus YGL240W, strain doc1, active compounds read low 1 | locus YGL248W, strain PDE1, active compounds read low 0.988 | locus YGL253W, strain hxk2, active compounds read low 0.993 | locus YGR078C, strain PAC10, active compounds read low 0.999 | locus YGR135W, strain pre9, active compounds read low 0.988 | locus YGR229C, strain SMI1, active compounds read low 1.01 | locus YGR252W, strain gcn5, active compounds read low 1.1 | locus YHR013C, strain ard1, active compounds read low 0.978 | locus YHR027C, strain rpn1, active compounds read low 1 | locus YHR030C, strain SLT2, active compounds read low 0.98 and 1.01 | locus YHR079C, strain IRE1 (second series), active compounds read low 0.966 | locus YHR079C, strain IRE1, active compounds read low 0.971 | locus YHR094C, strain hxt1, active compounds read low 0.952 | locus YHR129C, strain ARP1, active compounds read low 0.98 | locus YHR142W, strain chs7, active compounds read low 0.982 | locus YHR200W, strain rpn10, active compounds read low 0.951 | locus YIL066C, strain RNR3, active compounds read low 0.977 | locus YIL073C, strain SPO22, active compounds read low 0.975 | locus YIL125W, strain kgd1, active compounds read low 0.969 | locus YIR030C, strain dcg1, active compounds read low 0.967 | locus YJL092W, strain hpr5, active compounds read low 0.987 | locus YJL095W, strain BCK1 (second series), active compounds read low 0.987 | locus YJL095W, strain BCK1, active compounds read low 0.974 and 0.981 | locus YJL115W, strain asf1, active compounds read low 0.975 | locus YJL129C, strain trk1, active compounds read low 1.08 | locus YJL134W, strain LCB3, active compounds read low 0.976 | locus YJL154C, strain vps35, active compounds read low 0.98 | locus YJL164C, strain tpk1, active compounds read low 0.994 | locus YJL166W, strain qcr8, active compounds read low 0.986 | locus YJL168C, strain set2, active compounds read low 0.966 | locus YJL187C, strain SWE1 (second series), active compounds read low 0.978 | locus YJR043C, strain POL32, active compounds read low 1 | locus YJR066W, strain TOR1, active compounds read low 0.97
